# Data: PubChem BioAssay AID602400 (Sanford-Burnham Center for Chemical Genomics, 2012)
# Values without a mark were called inactive. Active and inactive are the calls of the source. How the calls were made is not given here.
# Experiment: off-target activity on Bfl-1 – biochemical, set 4, counter-screen for UBC13 polyubiquitination inhibitor project, SAR follow-up (AID 602400)
# Conditions: Bfl-1 counterscreen for UBC13 inhibitors
row,SMILES,IC50
1,O=C(NCC1CCN(Cc2ccc(F)cc2)CC1)C1CCCN(c2ncnc3c2nc2n3CCCCC2)C1 (stereo not drawn),> 100 µM
2,O=C(NCC1CCN(Cc2cccc(Cl)c2)CC1)[C@H]1CCCN(c2ncnc3c2nc2n3CCCC2)C1,> 100 µM
3,Cc1ccc(NC(=O)C2CCN(c3ncnc4c3nc3n4CCCC3)CC2)cc1F,> 100 µM
4,CN(CCNC(=O)C1CCN(c2ncnc3c2nc2n3CCCCC2)CC1)Cc1ccccc1,> 100 µM
5,Cc1ccc(C)c(CN2CCC(CNC(=O)C3CCCN(c4ncnc5c4nc4n5CCCCC4)C3)CC2)c1 (stereo not drawn),> 100 µM
6,O=C(NCCCN1CCN(c2ccc(F)cc2)CC1)C1CCCN(c2ncnc3c2nc2n3CCCCC2)C1 (stereo not drawn),> 100 µM
7,COc1ccccc1N1CCN(CCCNC(=O)C2CCCN(c3ncnc4c3nc3n4CCCCC3)C2)CC1 (stereo not drawn),> 100 µM
8,O=C(NCC1CCN(Cc2ccc(Cl)cc2)CC1)C1CCCN(c2ncnc3c2nc2n3CCCCC2)C1 (stereo not drawn),> 100 µM
9,O=C(NCC1CCN(Cc2cccc(Cl)c2)CC1)[C@H]1CCCN(c2ncnc3c2nc2n3CCCCC2)C1,> 100 µM
10,Cc1ccc(NC(=O)C2CCN(c3ncnc4c3nc3n4CCCCC3)CC2)c(Cl)c1,> 100 µM
11,O=C(NCC1CCN(Cc2ccc(Cl)cc2)CC1)C1CCCN(c2ncnc3c2nc2n3CCCC2)C1 (stereo not drawn),76.8 µM (active)
12,O=C(NCC1CCN(Cc2ccccc2F)CC1)C1CCCN(c2ncnc3c2nc2n3CCCCC2)C1 (stereo not drawn),> 100 µM
13,O=C(C1CCN(c2ncnc3c2nc2n3CCCCC2)CC1)N1CCN(c2ccccc2)CC1,> 100 µM
14,O=C(c1ccco1)N1CCN(C(=O)C2CCN(c3ncnc4c3nc3n4CCCCC3)CC2)CC1,> 100 µM
15,CC1CC(C)CN(C(=O)C2CCN(c3ncnc4c3nc3n4CCCCC3)CC2)C1 (stereo not drawn),> 100 µM
16,Cc1ccc(NC(=O)C2CCN(c3ncnc4c3nc3n4CCCC3)CC2)cc1Br,14.7 µM (active)
17,O=C(Nc1ccc(F)c(Cl)c1)C1CCN(c2ncnc3c2nc2n3CCCCC2)CC1,> 100 µM
18,O=C(NCC1CCN(Cc2cccc(Cl)c2)CC1)[C@@H]1CCCN(c2ncnc3c2nc2n3CCCC2)C1,> 100 µM
19,Cc1ccccc1CN1CCC(CNC(=O)C2CCCN(c3ncnc4c3nc3n4CCCCC3)C2)CC1 (stereo not drawn),> 100 µM

row,SMILES,IC50
1,Cc1ccc(NC(=O)C2CCCN(c3ncnc4c3nc3n4CCCC3)C2)cc1C (stereo not drawn),> 100 µM
2,Cc1ccc(NC(=O)C2CCN(c3ncnc4c3nc3n4CCCC3)CC2)cc1C,20.8 µM (active)
3,CCC1CCCCN1CCCNC(=O)C1CCN(c2ncnc3c2nc2n3CCCCC2)CC1 (stereo not drawn),> 100 µM
4,O=C(C1CCN(c2ncnc3c2nc2n3CCCCC2)CC1)N1CCOCC1,> 100 µM
5,O=C(NCc1cccc(Cl)c1)C1CCCN(c2ncnc3c2nc2n3CCCC2)C1 (stereo not drawn),> 100 µM
6,O=C(NCc1cccc(Cl)c1)C1CCCN(c2ncnc3c2nc2n3CCCCC2)C1 (stereo not drawn),> 100 µM
7,O=C(C1CCN(c2ncnc3c2nc2n3CCCCC2)CC1)N1CCN(c2ccc(F)cc2)CC1,> 100 µM
8,CCCN1CCN(C(=O)C2CCN(c3ncnc4c3nc3n4CCCCC3)CC2)CC1,> 100 µM
9,O=C(NCC1CCN(Cc2cccc(Cl)c2)CC1)C1CCCN(c2ncnc3c2nc2n3CCCC2)C1 (stereo not drawn),> 100 µM
10,Cc1cc(C)cc(NC(=O)C2CCN(c3ncnc4c3nc3n4CCCC3)CC2)c1,23.9 µM (active)
11,O=C(NCc1ccc(Cl)c(Cl)c1)C1CCCN(c2ncnc3c2nc2n3CCCC2)C1 (stereo not drawn),> 100 µM
12,Cc1cccc(NC(=O)C2CCN(c3ncnc4c3nc3n4CCCC3)CC2)c1,23 µM (active)
13,COc1cc(OC)c(NC(=O)C2CCN(c3ncnc4c3nc3n4CCCCC3)CC2)cc1Cl,> 100 µM
14,Cc1cccc(N2CCN(CCCNC(=O)C3CCCN(c4ncnc5c4nc4n5CCCCC4)C3)CC2C)c1 (stereo not drawn),> 100 µM
15,O=C(NCCCN1CCN(c2ccccc2)CC1)C1CCCN(c2ncnc3c2nc2n3CCCCC2)C1 (stereo not drawn),> 100 µM
16,O=C(NCc1cccc(Cl)c1)C1CCN(c2ncnc3c2nc2n3CCCC2)CC1,> 100 µM
17,O=C(NCC1CCN(Cc2cccc(Cl)c2)CC1)C1CCCN(c2ncnc3c2nc2n3CCCCC2)C1 (stereo not drawn),> 100 µM
18,O=C(C1CCN(c2ncnc3c2nc2n3CCCCC2)CC1)N1CCN(Cc2ccccc2)CC1,> 100 µM
19,COc1ccc(NC(=O)C2CCN(c3ncnc4c3nc3n4CCCCC3)CC2)cc1Cl,> 100 µM
